Screens from PubChem.
Most compounds without a hit are left out; they make up all but 1.9% or so of the library.
PLCg1 inh – PLC-gamma1 enzyme inhibitors, primary screen, biochemical, fluorescence, purified enzyme. 1-phosphatidylinositol 4,5-bisphosphate phosphodiesterase gamma-1 (Homo sapiens), P19174. fluorogenic substrate. inhibition, % at 12.2 µM. actives 0.84% (n = 370,000); in the data active means inhibition above about 9.5%
PLC-beta3 inh – human PLC-beta3 inhibitors, primary screen, biochemical, fluorescence. Purified PLC-beta3, fluorogenic substrate. inhibition, % at 12.2 µM. actives 0.18% (n = 370,000). AID 720704, 2013;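 further: 0% = median of compound wells on plate and 100% = full blocker control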
Target sequence (Q01970 whole entry, looked up): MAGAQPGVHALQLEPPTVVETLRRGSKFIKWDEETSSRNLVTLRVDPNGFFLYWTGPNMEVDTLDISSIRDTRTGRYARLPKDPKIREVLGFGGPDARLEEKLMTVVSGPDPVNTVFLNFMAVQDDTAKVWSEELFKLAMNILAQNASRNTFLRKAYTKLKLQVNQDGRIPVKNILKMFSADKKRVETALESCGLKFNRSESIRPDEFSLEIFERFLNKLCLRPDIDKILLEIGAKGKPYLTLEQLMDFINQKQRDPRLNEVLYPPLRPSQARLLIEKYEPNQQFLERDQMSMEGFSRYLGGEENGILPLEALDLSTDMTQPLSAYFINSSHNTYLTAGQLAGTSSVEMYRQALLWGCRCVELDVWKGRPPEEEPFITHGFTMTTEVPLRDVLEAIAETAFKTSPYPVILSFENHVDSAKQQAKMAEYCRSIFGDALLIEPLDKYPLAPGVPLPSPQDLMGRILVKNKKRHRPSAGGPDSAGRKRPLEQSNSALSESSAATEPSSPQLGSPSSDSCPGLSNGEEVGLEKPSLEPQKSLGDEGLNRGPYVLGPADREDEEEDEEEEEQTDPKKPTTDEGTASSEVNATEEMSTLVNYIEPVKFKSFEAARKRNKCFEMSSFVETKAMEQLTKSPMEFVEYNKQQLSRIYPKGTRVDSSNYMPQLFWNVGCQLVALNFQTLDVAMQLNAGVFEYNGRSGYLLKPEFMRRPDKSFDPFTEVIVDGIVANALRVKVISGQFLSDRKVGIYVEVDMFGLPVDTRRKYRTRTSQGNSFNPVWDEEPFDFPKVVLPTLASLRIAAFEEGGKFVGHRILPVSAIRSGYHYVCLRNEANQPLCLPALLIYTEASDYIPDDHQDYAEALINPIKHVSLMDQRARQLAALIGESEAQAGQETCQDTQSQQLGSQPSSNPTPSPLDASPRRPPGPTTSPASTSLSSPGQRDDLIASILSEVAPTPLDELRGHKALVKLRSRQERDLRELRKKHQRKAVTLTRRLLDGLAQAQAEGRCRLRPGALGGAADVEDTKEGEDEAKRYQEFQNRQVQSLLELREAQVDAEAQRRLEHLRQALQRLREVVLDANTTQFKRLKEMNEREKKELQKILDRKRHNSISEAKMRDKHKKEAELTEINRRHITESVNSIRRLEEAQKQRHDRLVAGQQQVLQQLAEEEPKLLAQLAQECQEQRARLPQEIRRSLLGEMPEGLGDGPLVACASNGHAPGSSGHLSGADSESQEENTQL
MsrA act – bovine MsrA enzyme activators, primary screen, biochemical, absorbance, HTS. Methionine sulfoxide reductase A (Bos taurus). purified bovine MsrA, absorbance read-out. activation, % at 10.6 µM. actives 0.3% (n = 360,000). AID 602163, 2012; in the data active means activation above about 7.5%;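 further: 0% = vehicle and 100% = reference activator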
MsrA inhibitor – bovine MsrA enzyme inhibitors, primary screen, biochemical, absorbance, HTS | Methionine sulfoxide reductase A (Bos taurus) | purified bovine MsrA, absorbance read-out | inhibition, % at 15.5 µM | actives 0.75% (n = 360,000); in the data active means inhibition above about 4.5%;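 further: 0% = vehicle wells with enzyme and 100% = reference inhibitor wells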
PLCgamma1 ctr – PLC-gamma1 enzyme inhibitors, counter-screen for PLC-beta3 inhibitor project, biochemical, fluorescence | shares compounds with PLCg1 inh | purified PLC-gamma1, fluorogenic substrate | inhibition, % at 12.3 µM | actives 3.1% (n = 3,300) | AID 743258, 2014; in the data active means inhibition above about 9.5%
PLCbeta3 conf – PLC-beta3 inhibitor confirmation, biochemical, fluorescence, purified enzyme; shares compounds with PLCg1 inh; actives 1% (n = 3,300); AID 743261, 2014; fluorogenic substrate fluorescence; inhibition, % at 12.3 µM
Active calls of the source: *; i = inactive; nt = no result given. Unless noted, no stated cut-off is given here; in the data, active means inhibition above about 11%; inactive means the rest.

SMILES	PLCg1 inh	PLC-beta3 inh	MsrA act	MsrA inhibitor	PLCgamma1 ctr	PLCbeta3 conf
COc1ccc(C2O[C@@H](C)[C@@H]3C(=O)N4CCc5c([nH]c6ccccc56)[C@@H]4C[C@@H]3N2C)cc1 (stereo partly specified)	-78.2	-105.7	nt	-0.8	nt	nt
O=C(NCc1ccc(F)cc1)C(C(=O)NCc1ccc(F)cc1)c1ncc(C(F)(F)F)cc1Cl	13.1*	7.7	-1.4	1.4	-1.0	1.0
Oc1ccc(N=Nc2ccccc2-c2nn[nH]n2)c(O)c1	12.0*	2.6	-4.3	0.1	7.1	2.8
CC(=O)N1CCN(c2ccc(NC(=O)c3cc4ccccc4o3)cc2)CC1	2.0	-7.9	-2.8	2.4	nt	nt
CCOC(=O)c1sc(NC(=O)CCCCl)nc1C	9.8*	4.8	-0.9	-1.8	-1.2	-1.7
O=C(C[n+]1ccn(-c2ccccc2)c1)c1ccc([N+](=O)[O-])cc1	0.4	-5.6	3.4	-0.2	nt	nt
O=C1OC[C@H]2CCCC[C@@H](CO)ON12	9.6*	1.5	3.2	0.8	0.2	-0.2
COC(=O)C1=C(C)N(Cc2ccccc2)C(=S)NC1c1ccc(Br)cc1 (stereo unspecified)	9.7*	3.7	nt	0.8	-1.1	-0.1
O=C(NCCOc1ccccc1)c1ccc2c(c1)OCO2	12.9*	3.5	-1.4	0.0	0.5	-3.2
COc1cc(C(=O)Nc2cccc(-c3nc4ccccc4o3)c2C)cc(OC)c1OC	13.8*	3.7	0.6	1.3	-5.7	0.2
O=C(N1CCOCC1)N1CCN(S(=O)(=O)N2CCCCC2)CC1	3.5	-2.6	-2.2	1.7	nt	nt
O=C1NC(Cc2ccccc2)c2nc3ccc(F)cc3c(=O)n2-c2ccccc21 (stereo unspecified)	0.0	-0.9	nt	-1.7	nt	nt
OC(COc1c(Cl)cc(Cl)cc1Cl)CN1CCCCC1 (stereo unspecified)	14.9*	9.7	-1.5	1.4	-2.7	1.4
COc1ccc(N(CC(=O)Nc2cc(Cl)ccc2C)S(=O)(=O)c2c(C)n[nH]c2C)cc1	12.9*	-2.7	-1.6	1.1	2.5	3.8
COc1ccc(-c2nnc(SCC(=O)N/N=C/c3ccccc3C(=O)O)n2-c2ccccc2)cc1	13.6*	2.7	-9.6	0.4	-1.1	-1.8
CO/N=C/c1cc([N+](=O)[O-])ccc1Sc1ccc(C)cc1	10.2*	4.3	1.2	0.7	-14.4	-14.5
CC(C)C[C@@H]1NC(=O)[C@H]2C[C@]3(c4ccccc4)c4ccccc4N[C@H]3N2C1=O	-4.8	-5.1	nt	nt	nt	nt
O=C1NC(=O)C(=Cc2ccccc2)N1	7.5	11.5*	-2.7	3.5	0.0	3.7
CCCCCCN1CCN(C2CN(Cc3cn(Cc4ccc(C(F)(F)F)cc4)nn3)S(=O)(=O)C2)CC1 (stereo unspecified)	2.8	5.9	nt	-0.1	nt	nt
O=S(=O)(c1cccs1)N1CCCc2nc(-c3ccccc3)ccc21	-5.0	-4.8	nt	0.9	nt	nt
Cc1ccccc1-c1ccc2c(c1)[C@@H]1C[C@H](N(C)CC3CCCCC3)[C@H]([C@H](C)O)CN1CC2	-83.7	-106.0	nt	0.2	nt	nt
CCCC(=O)Nc1ccc(N2CCN(C(=O)c3cc4ccccc4o3)CC2)cc1	11.3*	1.7	-2.1	1.4	-6.0	-0.8
CCSc1nc2ccccc2n1CC(=O)OC	12.6*	7.3	-11.7	-0.8	-2.1	3.7
O=C(Nc1nn[nH]n1)C12CC3CC(CC(C3)C1)C2	10.4*	2.9	-0.8	-0.2	-3.9	1.4
FC(F)(F)c1cc(Oc2ccc(Cl)cc2)nc(-c2ccccn2)n1	-1.9	2.0	-1.5	2.2	nt	nt
SMILES	PLCg1 inh	PLC-beta3 inh	MsrA act	MsrA inhibitor	PLCgamma1 ctr	PLCbeta3 conf
CON(C)C(=O)C(C)(C)CC#CCN(CC#Cc1ccccc1)S(=O)(=O)c1ccc(C)cc1	-2.9	-7.4	nt	1.4	nt	nt
O=C(O)CC(NC(=O)C12CC3CC(CC(C3)C1)C2)c1cc([N+](=O)[O-])ccc1Cl (stereo unspecified)	13.1*	6.1	-6.5	0.5	-5.0	-3.9
COc1ccc(-c2cc3ccccc3oc2=O)cc1	i	i	-3.3	1.4	nt	nt
CN(C(=O)COC(=O)C1CCN(S(=O)(=O)c2ccc3c(c2)OCCO3)CC1)C1CCS(=O)(=O)C1 (stereo unspecified)	13.7*	-0.1	-0.7	0.0	-0.4	2.7
C/C(=N\Nc1cccc([N+](=O)[O-])c1)c1cc2ccccc2o1	-1.9	-6.2	-3.2	1.9	nt	nt
Cn1nc(-c2ccccn2)nc2c(=O)n(C)c(=O)nc1-2	50.9*	-8.6	58.6*	0.2	32.5*	-12.0
NC(=O)c1c(N)[nH]c(C(=O)c2ccccc2)c1-c1ccc2ccccc2c1	-27.9	-44.6	nt	0.4	nt	nt
